Source: PubChem (National Center for Advancing Translational Sciences (NCATS))
TDP1 cell CPT – growth inhibition of DT40 Tdp1-/-;hTDP1 cells with camptothecin (screen for TDP1 inhibitors); chicken DT40 Tdp1-/-;hTDP1 cells + 20 nM CPT, ATP luminescence, 48 h; Potency, µM (top dose mostly 46.2 µM), for the others: at the top dose activity change, negative = growth inhibition, actives largely listed as inhibitors; 420,000 compounds, 12% hits; note: % is set by controls: 0 for no effect and ±100 for the full control effect; nearly all actives have a fitted effect of over 55% in size
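Chicken DT40 Tdp1-/- cells complemented with human TDP1, 400 cells/well, exposed to compounds plus 20 nM camptothecin for at least 48 h at 37 C; viability read as ATP content by CellTiter-Glo luminescence.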
DT40 TDP1 no CPT – qHTS for Inhibitors of human tyrosyl-DNA phosphodiesterase 1 (TDP1): qHTS in cells in absence of CPT | 420,000 compounds, 15% hits | Potency, µM (top dose mostly 46.2 µM), without a hit: at the highest dose activity change, negative = growth inhibition, actives largely listed as inhibitors | DT40 Tdp1-/- hTDP1 cells, no CPT, ATP luminescence, 48 h; note: % is set by controls: 0 for no effect and ±100 for the full control effect; nearly all actives have a fitted effect of over 55% in size
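A cellular qHTS used chicken DT40 cells lacking endogenous Tdp1 but carrying stably transfected human TDP1. Compounds were applied without camptothecin, and cell growth kinetics were judged by ATP-dependent luminescence after ≥48 hr.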
ClpP mod – qHTS Assay for Activators of ClpP; purified B. subtilis ClpP, FRET peptide cleavage, 20 min; Potency, µM (series often up to 57.5 µM), without a hit: top-dose activity change, negative = active; 340,000 compounds, 1.9% hits; active = well fitted falling curve with a large enough effect; inconclusive = small, poorly fitted or top-dose-only effect; inactive = no such curve, though single readings can be large or run the other way; note: the source files actives as falling curves though it sought activators and does not explain the sign; nearly all actives have a fitted effect of over 65% in size
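FRET quenching reversal measured ClpP activation: 10 microg/mL B. subtilis ClpP at pH 8 with the FRET-FV decapeptide, read at 430 nm after 320 nm excitation. The 20-min minus 0-min signal was scaled between DMSO/no-enzyme wells and ADEP (5.8 microM final).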
TDP1 inh – blocks human tyrosyl-DNA phosphodiesterase 1; Q9NUW8; recombinant TDP1, AlphaScreen DNA substrate cleavage; Potency, µM (top dose mostly 130 µM), inactives show at the highest dose activity change, negative = inhibition, hits mostly inhibitors; 350,000 compounds, 0.28% hits; note: % is set by controls: 0 for no effect and ±100 for the full control effect; nearly all actives have a fitted effect of over 40% in size
Target sequence (Q9NUW8 whole entry, looked up): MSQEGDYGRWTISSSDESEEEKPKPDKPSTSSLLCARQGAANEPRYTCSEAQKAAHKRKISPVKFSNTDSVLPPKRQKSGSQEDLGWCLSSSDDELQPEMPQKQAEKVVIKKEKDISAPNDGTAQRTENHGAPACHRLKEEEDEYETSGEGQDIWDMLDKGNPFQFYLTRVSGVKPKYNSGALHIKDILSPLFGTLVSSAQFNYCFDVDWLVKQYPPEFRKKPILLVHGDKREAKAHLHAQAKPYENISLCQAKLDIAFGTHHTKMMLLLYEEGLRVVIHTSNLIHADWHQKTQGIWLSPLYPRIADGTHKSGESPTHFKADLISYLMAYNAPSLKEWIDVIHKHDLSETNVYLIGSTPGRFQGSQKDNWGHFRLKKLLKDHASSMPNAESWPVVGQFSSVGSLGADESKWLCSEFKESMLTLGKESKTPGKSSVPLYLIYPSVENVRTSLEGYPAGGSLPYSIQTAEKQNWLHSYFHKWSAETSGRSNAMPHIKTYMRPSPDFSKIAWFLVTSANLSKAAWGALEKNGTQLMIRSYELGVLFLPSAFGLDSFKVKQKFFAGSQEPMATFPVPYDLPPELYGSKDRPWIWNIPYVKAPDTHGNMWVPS
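Signal: AlphaScreen proximity between streptavidin donor and anti-FITC acceptor beads on intact substrate. Reaction: Tdp1 1 nM, substrate 15 nM final, 5 min RT after 15 min compound preincubation.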
Starred values were filed as active, the others as inactive; ? = inconclusive; · = no result shown; [ ] = dose if it differs, or a comment. Compounds with a hit are over-represented: about 17% of the library has one in this group of screens. Unless noted, calls come from the whole dose curve; as a rule, active = well fitted curve in the direction sought with a large enough effect; inconclusive = small, poorly fitted or top-dose-only effect, or another doubt; inactive = no such curve, though single readings can be large; an effect the other way counts as inactive or inconclusive. Potency is the fitted concentration of half-maximal effect.

SMILES	TDP1 cell CPT	DT40 TDP1 no CPT	ClpP mod	TDP1 inh
COc1ccc(C(=O)/C=C/c2ccc(O)cc2)cc1	-22.3%	?	-4.3%	6.4%
CCc1ccc(CNC(=O)C2CCN(C(=O)c3ccc(-n4ccc5ccccc54)s3)CC2)cc1	?	?	35.5µM*	0.0%
COc1ccccc1C1CN(CCNC(=O)[C@@H]2CSC(=O)N2)Cc2ccccc2O1 (stereo partly drawn)	-0.9%[9.04 µM]	-16.5%	·	·
Cc1ccc(CN2CCN(C3CCOCC3)CC2CCO)cc1 (stereo not drawn)	5.5%	-22.9%	·	0.0%
NC(=O)c1ccccc1NC(=O)Cn1nc(Cc2cccnc2)c2ccccc2c1=O	-25.8%	?	-6.9%	6.4%
Cc1ccc(S(=O)(=O)c2c(C)cc(C)nc2N2CCCCC2)cc1	23.1µM*	18.4µM*	-2.9%	0.0%
COc1ccc2nc(C)cc(N3CCN(S(=O)(=O)c4ccccc4F)CC3)c2c1	?	3.26µM*	-4.2%	2.5%
c1ccc(Nc2scc(-c3ccccc3)[n+]2Cc2ccco2)cc1	16.4µM*	23.1µM*	-0.4%	8.0%
CCn1cc(CN2CCC(C(=O)Nc3ccc(Oc4ccccc4)nc3)CC2)cn1	-67.5%	20.6µM*	1.0%	3.1%
O=C(Nc1cccc(-c2nnco2)c1)c1cccs1	1.5%	-25.2%	1.7%	2.9%
CCCC[C@@H]1C=C(C(=O)O)[C@H](c2ccc(Br)cc2)N1S(=O)(=O)c1ccc(C)cc1	13.2%	-0.2%	-1.1%	1.6%
COc1ccc(OC)c(NC(=O)CCN2C(=O)c3ccccc3C2=O)c1	4.1%	9.1%	0.7%	·
Cc1cccc(N2CCN(C(=O)C3CCN(S(=O)(=O)c4c(C)noc4C)CC3)CC2C)c1 (stereo not drawn)	8.2µM*	9.2µM*	-2.3%	7.4%
CCc1nnc(NC(=O)CSc2nccn2-c2cc(C)cc(C)c2)s1	23.1µM*	16.4µM*	-2.7%	5.2%
Cc1ccc(Sc2c(C)nn(C(=O)COc3ccc(F)cc3)c2C)cc1	-1.7%	-1.9%	-3.2%	·
CCCN1C(=O)CN(C2CCCCC2)C(=O)C1c1ccc(OC)c(OC)c1 (stereo not drawn)	-19.4%	-15.2%	0.6%	10.4%
CCOCCCNC(=O)C(c1ccc(OC)cc1)N(Cc1cccs1)C(=O)c1ccccc1O (stereo not drawn)	?	?	-1.4%	8.1%
O=C(Nc1cccc(O)c1)c1cc(-c2ccco2)on1	?	14.6µM*	-1.0%	0.0%
CCCOc1ccc(C2C(=O)N(C3CCCCCC3)CC(=O)N2CCC)cc1OC (stereo not drawn)	23.1µM*	?	1.1%	7.8%
CC(C)Cn1c(SCC(=O)N2CCN(S(=O)(=O)c3ccccc3)CC2)nc2ccccc21	18.4µM*	?	1.1%	4.0%
COCCN(C(=S)Nc1c(C)cc(C)cc1C)C(C)c1cccs1 (stereo not drawn)	?	29.1µM*	1.4%	-1.2%
O=C1C=C(NCc2ccccc2)CCC1	-4.1%	8.6%	-0.8%	-1.9%
O=c1[nH][nH]c2c1[C@H](CCc1cccc(Cl)c1)O[C@H](C1CCCC1)C2	?	?	3.4%	·
CCOCCCNC(=O)c1cc2c(=O)n3cccc(C)c3nc2n1C	0.581µM*	0.82µM*	3.9%	0.0%
CCOC(=O)/C=C/COc1ccccc1[N+](=O)[O-]	11.6%	-16.3%	·	7.2%
SMILES	TDP1 cell CPT	DT40 TDP1 no CPT	ClpP mod	TDP1 inh
COc1ccc(NC(=O)NC(C)C2CC3CCC2C3)cc1 (stereo not drawn)	10.9%	-16.0%	·	·
COc1ccc(NC(=O)C2Cc3c(-c4cccc(NC(C)=O)c4)ccnc3O2)cn1 (stereo not drawn)	2.59µM*	1.84µM*	-23.1%	·
Cc1ccc(-c2cccc(C3CC=CC4C3C(=O)N(Cc3ccccc3)C4c3ccc4ccccc4c3)c2)cc1 (stereo not drawn)	18.4µM*	13µM*	-11.4%	5.0%
FC(F)Oc1ccc(NC(=S)N2CCc3ccccc32)cc1	-6.8%	?	·	1.2%
Cc1nn(C)c(C)c1/C=C/C(=O)O	1.6%	5.8%	-2.3%	-2.5%
Cc1nn(-c2ccc(Cl)cc2)c(Cl)c1/C=N/NC(=O)c1ccc(NS(=O)(=O)c2cccs2)cc1	18.4µM*	18.4µM*	-7.2%	·
COc1cc(C2NC(=O)NC(C)=C2C(=O)OCC2CCCCC2)ccc1O (stereo not drawn)	7.9%	?	0.0%	·
CC1CCC2C(=O)N3C(CCC(C)C3c3ccc(-c4ccco4)cc3)C(=O)N2C1c1ccc(-c2ccco2)cc1 (stereo not drawn)	·	·	·	3.55µM*
O=C(Cn1cnc2c(cnn2-c2ccccc2)c1=O)Nc1cc(S(=O)(=O)N2CCOCC2)ccc1Cl	?	23.1µM*	-9.6%	2.7%
COc1ccc(C(=O)Nc2ccccc2CCC2CCCCN2C)cc1 (stereo not drawn)	14.8%	-29.8%	·	·
CNC(=O)C1CCN(S(=O)(=O)c2c(C)noc2/C=C/c2ccc(C)cc2)CC1	?	?	-2.7%	·
Cc1ccc(NC(=O)CSc2ncnc3ccccc23)cc1S(=O)(=O)N1CCCCCC1	25.9µM*	?	-5.3%	8.1%
O=C(NC1CC1)c1cc2cc3ccccc3nc2s1	23.1µM*	?	-21.5%	0.0%
COc1ccc(NC(=O)C2Cc3c(-c4cccc(C(N)=O)c4)ccnc3O2)cn1 (stereo not drawn)	10.3µM*	11.6µM*	0.2%	·
CCOC(=O)/C(C#N)=C1/C(=O)N(Cc2ccccc2)c2ccccc21	7.31µM*	5.17µM*	·	0.0%
COCCn1c(COc2cccc(OC)c2)nnc1SCC(=O)NC1CCCC1	0.3%	5.9%	·	4.0%
CCCCn1c(N)c(N(CC(C)C)C(=O)c2ccc(-c3ccc(Cl)cc3)o2)c(=O)[nH]c1=O	?	?	4.9%	-8.6%
CCC(=O)c1ccc(OCc2ccc(C(=O)c3ccccc3)cc2)cc1	6.51µM*	8.2µM*	·	0.0%
Cc1cccc(-c2nc3cc(NC(=O)Cc4ccc(Cl)cc4)ccc3o2)c1	16.4µM*	10.3µM*	?	2.2%[12.3 µM]
CC1(C)NC(=O)N(CC(=O)N2CCN(c3cccc(C(F)(F)F)c3)CC2)C1=O	?	?	-7.6%	·
COC(=O)CNC(=O)C1CCN(c2nc(C)cc(C)n2)CC1	?	-0.2%	31.6µM*	-1.9%
O=C(COc1ccc(Cl)cc1Cl)N(c1ccccn1)C1CCCCC1	25.9µM*	?	0.6%	-2.3%
c1ccc(-c2nc3nonc3nc2-c2ccccc2)cc1	20.6µM*	13µM*	1.2%	8.4%
O=S1(=O)C[C@@H](N2CCC(Cc3ccccc3)CC2)[C@H](COCc2ccccc2)N1	18.4µM*	23.1µM*	2.2%	·
CCCCNC(=O)c1nc(C2CCN(S(=O)(=O)c3ccc(C(F)(F)F)cc3)CC2)oc1-c1ccccc1	5.8µM*	7.31µM*	-9.8%	·
